# An excerpt weighted towards active compounds, which were near 2.5% of everything screened.
# ASK1 primary – human ASK1 kinase inhibition, primary screen; inhibition, % at 7.44 µM; Q99683; 22,000 tested, 0.99% active; AlphaScreen MKK6 phosphorylation by ASK1, luminescence; AID 1159602; in the data active means inhibition above about 35%;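 further: 0% = median of compound wells and 100% = no enzyme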
# Target sequence (Q99683 whole entry, looked up): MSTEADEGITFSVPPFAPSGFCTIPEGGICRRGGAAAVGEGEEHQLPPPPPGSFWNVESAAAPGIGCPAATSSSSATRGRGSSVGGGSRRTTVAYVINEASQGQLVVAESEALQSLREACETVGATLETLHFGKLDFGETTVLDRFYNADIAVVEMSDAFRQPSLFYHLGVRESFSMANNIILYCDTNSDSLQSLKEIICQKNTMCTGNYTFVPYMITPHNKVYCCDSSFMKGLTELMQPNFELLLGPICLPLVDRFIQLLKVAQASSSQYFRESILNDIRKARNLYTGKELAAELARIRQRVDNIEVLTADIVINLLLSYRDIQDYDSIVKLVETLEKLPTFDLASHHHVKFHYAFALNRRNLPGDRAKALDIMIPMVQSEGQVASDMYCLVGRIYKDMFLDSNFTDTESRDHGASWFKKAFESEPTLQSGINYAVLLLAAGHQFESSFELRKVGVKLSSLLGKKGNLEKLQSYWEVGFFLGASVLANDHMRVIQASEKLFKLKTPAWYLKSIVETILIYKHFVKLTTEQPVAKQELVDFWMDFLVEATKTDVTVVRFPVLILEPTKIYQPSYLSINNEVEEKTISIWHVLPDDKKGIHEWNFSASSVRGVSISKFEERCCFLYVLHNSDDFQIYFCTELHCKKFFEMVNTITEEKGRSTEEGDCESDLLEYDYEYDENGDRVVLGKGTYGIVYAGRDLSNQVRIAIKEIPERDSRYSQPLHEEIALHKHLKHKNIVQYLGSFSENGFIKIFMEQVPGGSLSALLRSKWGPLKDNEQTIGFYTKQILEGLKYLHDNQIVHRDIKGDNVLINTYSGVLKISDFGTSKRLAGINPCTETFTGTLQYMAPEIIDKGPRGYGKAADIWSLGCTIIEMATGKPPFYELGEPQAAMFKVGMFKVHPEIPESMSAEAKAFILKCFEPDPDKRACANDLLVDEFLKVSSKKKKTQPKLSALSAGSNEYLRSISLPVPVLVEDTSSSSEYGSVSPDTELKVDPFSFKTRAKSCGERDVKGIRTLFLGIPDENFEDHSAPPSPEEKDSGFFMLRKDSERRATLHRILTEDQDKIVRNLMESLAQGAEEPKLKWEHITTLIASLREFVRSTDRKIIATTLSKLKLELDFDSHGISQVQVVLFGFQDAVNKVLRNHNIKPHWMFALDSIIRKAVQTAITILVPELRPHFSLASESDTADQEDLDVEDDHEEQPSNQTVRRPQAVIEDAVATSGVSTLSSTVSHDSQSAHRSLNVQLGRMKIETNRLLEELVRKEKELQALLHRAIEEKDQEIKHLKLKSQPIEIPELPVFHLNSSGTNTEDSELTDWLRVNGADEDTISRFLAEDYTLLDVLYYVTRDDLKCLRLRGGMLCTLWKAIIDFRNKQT
# ULK1 primary – blocks human autophagy kinase ULK1 | O75385 | AlphaScreen Atg13 phosphorylation by ULK1, luminescence | inhibition, % at 5.96 µM | 30,000 tested, 1.9% active; in the data active means inhibition above about 43%;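 further: 0% = median of compound wells and 100% = no enzyme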
# * = called active by the depositor; . = no result given.
SMILES,ASK1 primary,ULK1 primary
COc1cc(Nc2nc(NCCN3CCOCC3)c3ncn(C4CCCCC4)c3n2)cc(OC)c1OC,9,-6
Cc1ccc(-c2ncn(-c3ccc(Nc4nccc(-c5ccc(NS(C)(=O)=O)cc5)n4)cc3)n2)cn1,3,12
CC(C)n1cnc2c(Nc3ccccc3)nc(Nc3ccccn3)nc21,-4,49*
Cn1nccc1Nc1nc2ccc(C(=O)NCc3nc4ccccc4[nH]3)cc2s1,4,11
Cc1ccccc1OCc1nc2ccc(-c3cn[nH]c3C)cc2c(=O)[nH]1,24,-12
O=C(Nc1ccc2c(c1)OCO2)c1cccc(Nc2ccc(-n3ccnc3)cc2)c1,-5,3
COc1cc(Nc2nc(-c3ccc(N4CCOCC4)nc3)nc3nc[nH]c23)cc(OC)c1OC,8,-9
FC(F)(F)c1ccc(Cn2cnc3c(NCCN4CCOCC4)nc(Nc4ccc(N5CCOCC5)cc4)nc32)cc1,14,-40
Nc1nc(NCCOc2ccccc2)cc(-c2cccs2)n1,12,-32
O=C(NCCOc1ccccc1)c1ccc2nc(-c3ccc(N4CCOCC4)nc3)sc2c1,-22,4
CNC(=O)c1ccnc(Nc2cc(Nc3ccccc3C(=O)NC)c(C(F)(F)F)cn2)c1,-6,87*
CN1CCN(C(=O)c2ccc(-c3cc(Nc4ccc(N5CCOCC5)cc4)nc(N)n3)cc2)CC1,-14,4
Cc1cncc2cccc(NC3CCCN(C(=O)C(O)c4ccc(Cl)cc4)C3)c12 (stereo not given),-8,13
O=C(Nc1ccc2[nH]ncc2c1)[C@H]1CCCN1C(=O)C(O)c1ccc(Br)cc1 (stereo not given in full),11,-2
CC(=O)Nc1ccc(Nc2nc(Nc3ccc4ncccc4c3)nc3c2ncn3C(C)C)cc1,-8,34
NS(=O)(=O)c1ccc(Nc2nccc(-c3ccccc3)n2)cc1,8,7
COc1cc(NC(=O)C(N)c2ccc(Cl)cc2)c(F)cc1-c1cn[nH]c1 (stereo not given),13,65*
CCCNC(=O)c1ccnc(NCC)c1,-1,13
CC(C)n1cnc2c(NCc3nc4ccccc4[nH]3)nc(Nc3ccccn3)nc21,1,25
Cc1cnc(Nc2ccc3ncccc3c2)nc1NC1CC1,8,71*
O=C(c1ccc2[nH]ncc2c1)N1CCC(Oc2ccc(Cl)cc2)CC1,-10,-2
COc1ccc(Nc2nc(NCc3cccc(C(F)(F)F)c3)c3cc(OC)c(OC)cc3n2)cc1,2,-26
O=C(Cc1csc(NC(=O)c2ccccc2)n1)Nc1ccc(F)c(F)c1,.,-7
CC(=O)Nc1ccc(Nc2nc(-c3csc4ccccc34)nc3c2ncn3-c2ccsc2)cc1,-11,-24
COc1ccc(N2CCOCC2)cc1Nc1cc(NCc2cccc(S(C)(=O)=O)c2)c(C(F)(F)F)cn1,1,-1
SMILES,ASK1 primary,ULK1 primary
c1ccc(Nc2ccnc(Nc3ccncn3)n2)cc1,16,45*
CNC(=O)c1ncccc1Nc1cc(Nc2ccc(C(=O)N(C)C)cc2OC)ncc1C(F)(F)F,16,24
Nn1cnnc1N/N=C/c1ccc(-c2cccc([N+](=O)[O-])c2)o1,.,45*
OCc1nc2ccc(-c3ccncc3)cc2[nH]1,-2,7
CCN(CC)C(=O)C1CCCN(c2cc(C(=O)Nc3ccccc3)ccn2)C1 (stereo not given),6,-2
COc1cccc([C@@H](C)NC(=O)c2c[nH]c3cc(-c4cn[nH]c4)ccc23)c1,3,-30
c1ccc(OCCNc2nc(Nc3ccc(-n4ccnc4)cc3)nc3nc[nH]c23)cc1,-10,53*
Cc1ncn(-c2ccc(Nc3nccc(-c4ccc(N5CCC(O)CC5)nc4)n3)cc2)n1,0,46*
c1ccc(Nc2ccnc(-c3csc4ccccc34)n2)cc1,-7,-17
CCN(CC)C(=O)C1CCCN(c2ncc(C)c(NC3CCN(Cc4ccccc4)CC3)n2)C1 (stereo not given),9,-4
Nc1nccc(Nc2ccnc(Nc3ccc(N4CCOCC4)cc3)c2)n1,17,43*
Oc1ccc(CCNc2nc(N3CCN(Cc4ccc5c(c4)OCO5)CC3)nc3c2ncn3C2CCCCC2)cc1,35,27
COc1cc(Nc2nc(NCc3ccc4c(c3)OCO4)nc3c2ncn3C(C)C)cc(OC)c1OC,10,-3
NC(CO)C(=O)NNCc1ccc(O)c(O)c1O (stereo not given),.,65*
C=C1c2c(Cl)ccc(O)c2C(O)=C2C(=O)[C@]3(O)C(O)=C(C(N)=O)C(=O)[C@@H](N(C)C)[C@@H]3[C@@H](O)[C@H]12,.,72*
C=CCNc1nc2cc(S(C)(=O)=O)ccc2n2ccnc12,.,18
N[C@H](C(=O)O)[C@H](O)c1ccc(O)c(O)c1,.,89*
CN1CCN(C(=O)c2cccnc2Nc2ccc3[nH]ncc3c2)CC1,1,9
Cc1ncn(-c2ccc(Nc3ncc4cccc(-c5cn[nH]c5C)c4n3)cc2)n1,-21,55*
Cc1ncn(-c2ccc(Nc3nccc(-c4ccc(C#N)c(N5CCC(O)CC5)c4)n3)cc2)n1,-6,-1
c1ccc(OCCNc2nc(Nc3ccncc3)nc3nc[nH]c23)cc1,2,57*
O=C(Cc1cn(-c2ccc(NCCCN3CCCC3=O)nn2)c2ccccc12)Nc1ccc(Oc2ccccc2)cc1,16,-13
CC(=O)N1N=C(c2cccc([N+](=O)[O-])c2)OC12CCCC2,.,-11
CC(C)[C@H](O)C(=O)N[C@H]1CC[C@H](C(=O)Nc2ccc3[nH]ncc3c2)C1,-1,5
CC(C)n1cnc2c(Nc3ccc4c(c3)OCO4)nc(Nc3cnccn3)nc21,1,49*
SMILES,ASK1 primary,ULK1 primary
COc1cc2nc(Nc3ccncn3)nc(Nc3ccc(N4CCOCC4)cc3)c2cc1OC,22,-26
Cc1ncn(-c2ccc(Nc3ncc4ccccc4n3)cc2)n1,-25,44*
Cc1cc(NCCOc2ccccc2)nc(Nc2ccc(C(F)(F)F)cc2)n1,-9,-25
Nc1cccc(-c2cc(NCc3cccnc3)nc(N)n2)c1,-3,55*
O=C(Cc1cn(-c2ccc(N3CCOCC3)nn2)c2ccccc12)NCc1ccccc1,2,10
CNC(=O)c1ccccc1Nc1cc(NC(=O)Cc2cccc(F)c2)ncc1C(F)(F)F,-3,55*
Cc1cnc(NCCCN2CCCC2=O)nc1NCCN1CCOCC1,0,7
Cn1cc(-c2ccc3cnc(Nc4ccc(-n5cnc(N6CCOCC6)n5)cc4)nc3c2Cl)cn1,-18,47*
c1cc(Nc2nc(NC3CC3)c3ncn(-c4ccsc4)c3n2)ccn1,-3,-3
C[C@@H](O)[C@H]1C(=O)N2C(C(=O)O)=C(S[C@H]3CC[C@@H](C(=O)N(C)C)N3)[C@H](C)[C@H]12,.,4
CCOC(=O)C(N)Cc1ccc(O)c(O)c1 (stereo not given),.,66*
CCN(CC)C(=O)C1CCCN(c2cc(NCCc3ccc(OC)cc3)ncn2)C1 (stereo not given),-17,-33
C[C@@H]1CN(C(=O)Nc2cccc(Nc3nccc(-c4ccc(N5CCC(O)CC5)c(C#N)c4)n3)c2)C[C@H](C)O1,-16,76*
O=C(Nc1ccc2[nH]ncc2c1)C1CCCNC1 (stereo not given),11,38
Nc1cccc(-c2nc(Nc3ccc(N4CCOCC4)cc3)c3ncn(-c4ccsc4)c3n2)c1,10,-1
FC(F)(F)c1cccc(CNc2cc(N3CCOCC3)ncn2)c1,-6,0
FC(F)(F)c1ccc(Cn2cnc3c(Nc4ccc(N5CCOCC5)cc4)nc(Nc4ccc(N5CCOCC5)cc4)nc32)cc1,22,1
NC(=O)c1ccccc1Nc1cc(NC(=O)Cc2ccc(F)cc2)ncc1F,-17,-4
O=C(NC1CC1)c1ccc(-c2ncc(C(=O)Nc3ccc(Oc4ccccc4)cc3)s2)cc1,5,11
COc1cc(Nc2ncnc3nc(-c4cccc(N)c4)[nH]c23)cc(OC)c1OC,6,3
Cc1cccc(CNC(=O)Nc2ccc(-c3cn[nH]c3)cc2)c1,2,8
Cc1cnc(Nc2ccc(-n3ccnc3)cc2)nc1NCCO,-8,50*

# From PubChem
